Source: PubChem BioAssay AID1159580 (chemical genetic matrix, 2015)
Several values for one entry are separate records, joined by “and”; a condition that tells them apart may be missing. Equal entries are not always repeated. In all, about 5,500 compounds went through this assay and about 2,000 (36%) were called active. Inconclusive results (about 18%) are left out. No stated cut-off is given here; in the data, active means normalized growth mostly below about 0.91 (no sharp cut-off); inconclusive means no clear call, values can overlap the other calls; inactive means mostly above about 0.92. The list shows a part of the results.

Assay: chemical genetic growth profiling, strain panel (AID 1159580);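 further: tested at 20 µM; growth read once vehicle control cultures reached saturation at 30 °C; 1 = growth at the plate median or of vehicle wells; lower values mean less growth of the strain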
Conditions: growth OD

Measured: normalized growth

CN/C(=C\[N+](=O)[O-])NCCSCc1ccc(CN(C)C)o1
inactive: S. cerevisiae deletion strains, locus YKL009W, strain mrt4, hits give low values 1.02 | S. cerevisiae deletion strains, locus YKL068W, hits give low values 0.999 | S. cerevisiae deletion strains, locus YKL085W, strain MDH1 (second series), hits give low values 1.01 | S. cerevisiae deletion strains, locus YKL085W, strain MDH1, hits give low values 1.01 | S. cerevisiae deletion strains, locus YKL160W, strain elf1, hits give low values 0.988 | S. cerevisiae deletion strains, locus YKL190W, strain CNB1, hits give low values 1.01 | S. cerevisiae deletion strains, locus YKR001C, strain vps1, hits give low values 0.993 | S. cerevisiae deletion strains, locus YKR026C, strain gcn3, hits give low values 1 | S. cerevisiae deletion strains, locus YKR091W, strain srl3, hits give low values 0.988 | S. cerevisiae deletion strains, locus YLL001W, strain dnm1, hits give low values 0.989 | S. cerevisiae deletion strains, locus YLL026W, hits give low values 0.992 | S. cerevisiae deletion strains, locus YLL041C, strain sdh2, hits give low values 0.979 | S. cerevisiae deletion strains, locus YLR027C, strain aat2, hits give low values 0.989 | S. cerevisiae deletion strains, locus YLR039C, strain RIC1, hits give low values 1.05 | S. cerevisiae deletion strains, locus YLR058C, strain SHM2, hits give low values 1.03 | S. cerevisiae deletion strains, locus YLR102C, strain apc9, hits give low values 0.977 | S. cerevisiae deletion strains, locus YLR113W, strain HOG1, hits give low values 0.996 | S. cerevisiae deletion strains, locus YLR221C, strain rsa3, hits give low values 0.993 | S. cerevisiae deletion strains, locus YLR258W, strain gsy2, hits give low values 0.99 | S. cerevisiae deletion strains, locus YLR262C, strain YPT6 (second series), hits give low values 0.972 | S. cerevisiae deletion strains, locus YLR262C, strain YPT6, hits give low values 1.11 | S. cerevisiae deletion strains, locus YLR268W, strain sec22, hits give low values 0.997 | S. cerevisiae deletion strains, locus YLR320W, strain mms22, hits give low values 0.99 | S. cerevisiae deletion strains, locus YLR330W, strain CHS5, hits give low values 1.01 | S. cerevisiae deletion strains, locus YLR342W, strain FKS1 (second series), hits give low values 1.01 | S. cerevisiae deletion strains, locus YLR342W, strain FKS1, hits give low values 0.969 | S. cerevisiae deletion strains, locus YLR357W, strain rsc2, hits give low values 0.908 | S. cerevisiae deletion strains, locus YLR370C, strain arc18, hits give low values 0.982 | S. cerevisiae deletion strains, locus YLR371W, strain rom2, hits give low values 0.983 | S. cerevisiae deletion strains, locus YLR384C, strain iki3, hits give low values 0.989 | S. cerevisiae deletion strains, locus YLR418C, strain cdc73, hits give low values 0.994 | S. cerevisiae deletion strains, locus YML016C, strain PPZ1, hits give low values 1.02 | S. cerevisiae deletion strains, locus YML032C, strain rad52, hits give low values 0.977 | S. cerevisiae deletion strains, locus YML120C, strain ndi1, hits give low values 0.981 | S. cerevisiae deletion strains, locus YML124C, strain tub3, hits give low values 0.991 | S. cerevisiae deletion strains, locus YMR058W, strain fet3, hits give low values 0.979 | S. cerevisiae deletion strains, locus YMR078C, strain ctf18, hits give low values 0.987 | S. cerevisiae deletion strains, locus YMR125W, strain sto1, hits give low values 0.982 | S. cerevisiae deletion strains, locus YMR129W, hits give low values 0.995 | S. cerevisiae deletion strains, locus YMR205C, strain PFK2, hits give low values 0.976 | S. cerevisiae deletion strains, locus YMR223W, strain ubp8, hits give low values 0.996 | S. cerevisiae deletion strains, locus YMR231W, strain pep5, hits give low values 0.997 | S. cerevisiae deletion strains, locus YMR263W, strain SAP30, hits give low values 1.04 and 1 | S. cerevisiae deletion strains, locus YMR307W, strain GAS1, hits give low values 1.07 and 1.03 | S. cerevisiae deletion strains, locus YNL067W, strain RPL9B, hits give low values 1.04 | S. cerevisiae deletion strains, locus YNL071W, strain lat1, hits give low values 0.987 | S. cerevisiae deletion strains, locus YNL128W, strain TEP1, hits give low values 1.02 | S. cerevisiae deletion strains, locus YNL153C, strain GIM3, hits give low values 1.01 | S. cerevisiae deletion strains, locus YNL175C, strain NOP13, hits give low values 0.997 | S. cerevisiae deletion strains, locus YNL183C, strain NPR1, hits give low values 0.944 | S. cerevisiae deletion strains, locus YNL197C, strain WHI3, hits give low values 1.01 | S. cerevisiae deletion strains, locus YNL209W, strain ssb2, hits give low values 0.994 | S. cerevisiae deletion strains, locus YNL224C, strain SQS1, hits give low values 0.998 | S. cerevisiae deletion strains, locus YNL233W, strain BNI4, hits give low values 1.03 | S. cerevisiae deletion strains, locus YNL248C, strain rpa49, hits give low values 0.98 | S. cerevisiae deletion strains, locus YNL250W, strain rad50, hits give low values 0.982 | S. cerevisiae deletion strains, locus YNL271C, strain bni1, hits give low values 0.974 | S. cerevisiae deletion strains, locus YNL298W, strain CLA4, hits give low values 1 | S. cerevisiae deletion strains, locus YNL307C, strain MCK1, hits give low values 0.986 | S. cerevisiae deletion strains, locus YNL322C, strain KRE1 (second series), hits give low values 0.96 | S. cerevisiae deletion strains, locus YNL322C, strain KRE1, hits give low values 1.01 | S. cerevisiae deletion strains, locus YNR049C, strain mso1, hits give low values 0.988 | S. cerevisiae deletion strains, locus YNR052C, strain pop2, hits give low values 0.984 | S. cerevisiae deletion strains, locus YOL006C, strain TOP1, hits give low values 1.13 | S. cerevisiae deletion strains, locus YOL012C, strain htz1 1.11 | S. cerevisiae deletion strains, locus YOL147C, strain pex11, hits give low values 0.99 | S. cerevisiae deletion strains, locus YOR001W, strain rrp6, hits give low values 0.982 | S. cerevisiae deletion strains, locus YOR061W, strain CKA2, hits give low values 1.02 | S. cerevisiae deletion strains, locus YOR069W, strain VPS5, hits give low values 1.02 | S. cerevisiae deletion strains, locus YOR070C, strain gyp1, hits give low values 0.989 | S. cerevisiae deletion strains, locus YOR080W, strain dia2, hits give low values 0.99 | S. cerevisiae deletion strains, locus YOR083W, strain WHI5 (second series), hits give low values 1.02 | S. cerevisiae deletion strains, locus YOR083W, strain WHI5, hits give low values 0.982 | S. cerevisiae deletion strains, locus YOR106W, strain vam3, hits give low values 0.999 | S. cerevisiae deletion strains, locus YOR136W, strain idh2, hits give low values 0.982 | S. cerevisiae deletion strains, locus YOR144C, strain elg1, hits give low values 0.992 | S. cerevisiae deletion strains, locus YOR184W, strain ser1, hits give low values 0.994 | S. cerevisiae deletion strains, locus YOR231W, strain MKK1, hits give low values 0.99 | S. cerevisiae deletion strains, locus YOR265W, strain rbl2, hits give low values 0.974 | S. cerevisiae deletion strains, locus YOR270C, strain vph1, hits give low values 1 | S. cerevisiae deletion strains, locus YOR290C, strain snf2, hits give low values 0.996 | S. cerevisiae deletion strains, locus YOR316C, strain cot1, hits give low values 0.985 | S. cerevisiae deletion strains, locus YPL051W, strain arl3, hits give low values 1 | S. cerevisiae deletion strains, locus YPL055C, strain LGE1, hits give low values 0.991 | S. cerevisiae deletion strains, locus YPL078C, strain atp4, hits give low values 0.982 | S. cerevisiae deletion strains, locus YPL106C, strain sse1, hits give low values 0.956 | S. cerevisiae deletion strains, locus YPL240C, strain hsp82, hits give low values 0.99 | S. cerevisiae deletion strains, locus YPL241C, strain CIN2, hits give low values 1 | S. cerevisiae deletion strains, locus YPL256C, strain CLN2, hits give low values 0.968 | S. cerevisiae deletion strains, locus YPR119W, strain clb2, hits give low values 0.988 | S. cerevisiae deletion strains, locus YPR141C, strain kar3, hits give low values 0.995 | S. cerevisiae deletion strains, locus YPR163C, strain tif3, hits give low values 0.993 | S. cerevisiae deletion strains, locus YPR167C, strain met16, hits give low values 0.98 | S. cerevisiae deletion strains, strain wtn01, hits give low values 0.987 | S. cerevisiae strains, strain wild type, hits give low values 1.02
